This passage reports inhibition results from ChEMBL document CHEMBL1961873, “Compounds: GSK PKIS; Assays: Nanosyn kinase panel” (2012).

Assay [1] deals with T1, Serine/threonine-protein kinase D2 (Homo sapiens) (UniProt Q9BZL6).
T1 sequence (whole entry): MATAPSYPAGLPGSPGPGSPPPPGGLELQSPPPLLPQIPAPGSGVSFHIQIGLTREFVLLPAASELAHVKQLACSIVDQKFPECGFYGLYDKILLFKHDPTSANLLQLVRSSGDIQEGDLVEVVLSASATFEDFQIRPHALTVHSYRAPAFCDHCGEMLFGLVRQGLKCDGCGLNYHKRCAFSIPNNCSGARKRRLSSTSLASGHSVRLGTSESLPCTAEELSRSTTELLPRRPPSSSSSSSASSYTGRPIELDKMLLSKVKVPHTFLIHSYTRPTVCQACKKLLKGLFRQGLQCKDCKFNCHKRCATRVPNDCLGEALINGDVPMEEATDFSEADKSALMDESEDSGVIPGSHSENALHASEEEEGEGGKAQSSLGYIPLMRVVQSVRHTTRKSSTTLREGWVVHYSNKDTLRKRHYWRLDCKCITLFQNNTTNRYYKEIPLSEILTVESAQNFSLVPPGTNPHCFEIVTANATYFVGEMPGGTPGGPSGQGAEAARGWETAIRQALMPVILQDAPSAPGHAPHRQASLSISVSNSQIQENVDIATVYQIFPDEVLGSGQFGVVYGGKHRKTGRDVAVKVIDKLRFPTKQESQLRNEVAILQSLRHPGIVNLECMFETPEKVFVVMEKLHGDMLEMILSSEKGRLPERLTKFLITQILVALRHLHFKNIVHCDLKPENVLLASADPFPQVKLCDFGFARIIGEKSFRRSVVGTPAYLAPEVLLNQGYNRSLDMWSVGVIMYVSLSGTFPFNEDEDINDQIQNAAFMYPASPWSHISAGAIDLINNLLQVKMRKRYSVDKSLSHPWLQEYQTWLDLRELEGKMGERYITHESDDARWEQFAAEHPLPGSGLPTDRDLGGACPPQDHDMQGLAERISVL
As to conditions: at 1 µM.

The target in assay [2] is T2, Serine/threonine-protein kinase D3 (Homo sapiens) (UniProt O94806).
T2 sequence (whole entry): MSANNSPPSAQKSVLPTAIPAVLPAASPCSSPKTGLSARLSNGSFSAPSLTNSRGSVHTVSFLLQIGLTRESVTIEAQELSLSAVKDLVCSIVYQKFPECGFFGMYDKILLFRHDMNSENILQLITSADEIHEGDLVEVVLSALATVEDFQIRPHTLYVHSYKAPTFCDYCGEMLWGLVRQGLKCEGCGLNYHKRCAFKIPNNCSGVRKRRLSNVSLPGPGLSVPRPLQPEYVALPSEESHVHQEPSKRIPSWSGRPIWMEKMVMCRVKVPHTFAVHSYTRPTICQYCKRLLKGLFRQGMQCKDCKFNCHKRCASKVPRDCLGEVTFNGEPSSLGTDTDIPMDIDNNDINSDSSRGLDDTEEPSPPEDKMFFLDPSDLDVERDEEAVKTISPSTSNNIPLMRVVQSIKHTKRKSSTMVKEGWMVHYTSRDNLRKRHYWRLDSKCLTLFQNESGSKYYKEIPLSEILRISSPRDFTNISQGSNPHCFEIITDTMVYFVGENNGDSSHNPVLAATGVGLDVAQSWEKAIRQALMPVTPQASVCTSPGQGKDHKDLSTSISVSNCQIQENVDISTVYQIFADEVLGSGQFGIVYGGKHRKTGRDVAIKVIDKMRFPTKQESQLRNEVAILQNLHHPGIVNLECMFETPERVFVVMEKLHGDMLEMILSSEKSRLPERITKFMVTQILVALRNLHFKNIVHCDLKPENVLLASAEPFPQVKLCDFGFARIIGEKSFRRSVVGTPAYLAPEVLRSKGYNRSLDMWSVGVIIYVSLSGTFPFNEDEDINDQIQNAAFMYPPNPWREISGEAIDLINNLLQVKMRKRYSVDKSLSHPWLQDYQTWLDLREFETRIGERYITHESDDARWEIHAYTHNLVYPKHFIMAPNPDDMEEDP
As to conditions: at 0.1 µM.

Assay [3] has as its target T2, Serine/threonine-protein kinase D3 (Homo sapiens). The settings on record: at 1 µM.
Assay [4] deals with T3, cGMP-dependent protein kinase 1 (Homo sapiens) (UniProt Q13976).
T3 sequence (whole entry): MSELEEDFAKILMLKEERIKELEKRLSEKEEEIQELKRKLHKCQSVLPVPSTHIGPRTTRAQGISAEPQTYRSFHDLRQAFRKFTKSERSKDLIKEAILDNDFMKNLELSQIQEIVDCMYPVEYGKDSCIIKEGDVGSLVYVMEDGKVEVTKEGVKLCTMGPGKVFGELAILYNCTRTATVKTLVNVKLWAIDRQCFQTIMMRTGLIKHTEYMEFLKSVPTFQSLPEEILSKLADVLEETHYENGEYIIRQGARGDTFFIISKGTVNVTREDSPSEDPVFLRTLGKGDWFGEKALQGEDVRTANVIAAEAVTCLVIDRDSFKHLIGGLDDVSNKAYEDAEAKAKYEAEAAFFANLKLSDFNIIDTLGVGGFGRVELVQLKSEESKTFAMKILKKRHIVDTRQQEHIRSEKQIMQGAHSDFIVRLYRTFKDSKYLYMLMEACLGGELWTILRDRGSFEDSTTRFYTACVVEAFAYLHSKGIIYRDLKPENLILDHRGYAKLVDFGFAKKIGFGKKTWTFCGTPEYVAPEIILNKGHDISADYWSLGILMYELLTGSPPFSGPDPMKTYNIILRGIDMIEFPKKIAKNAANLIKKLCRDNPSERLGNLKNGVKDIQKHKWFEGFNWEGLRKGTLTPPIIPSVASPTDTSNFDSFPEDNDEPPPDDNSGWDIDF
The settings on record: at 0.1 µM.

The target of assay [5] is T3, cGMP-dependent protein kinase 1 (Homo sapiens). As to conditions: at 1 µM.
Assay [6] addresses T4, cGMP-dependent protein kinase 2 (Homo sapiens) (UniProt Q13237).
T4 sequence (whole entry): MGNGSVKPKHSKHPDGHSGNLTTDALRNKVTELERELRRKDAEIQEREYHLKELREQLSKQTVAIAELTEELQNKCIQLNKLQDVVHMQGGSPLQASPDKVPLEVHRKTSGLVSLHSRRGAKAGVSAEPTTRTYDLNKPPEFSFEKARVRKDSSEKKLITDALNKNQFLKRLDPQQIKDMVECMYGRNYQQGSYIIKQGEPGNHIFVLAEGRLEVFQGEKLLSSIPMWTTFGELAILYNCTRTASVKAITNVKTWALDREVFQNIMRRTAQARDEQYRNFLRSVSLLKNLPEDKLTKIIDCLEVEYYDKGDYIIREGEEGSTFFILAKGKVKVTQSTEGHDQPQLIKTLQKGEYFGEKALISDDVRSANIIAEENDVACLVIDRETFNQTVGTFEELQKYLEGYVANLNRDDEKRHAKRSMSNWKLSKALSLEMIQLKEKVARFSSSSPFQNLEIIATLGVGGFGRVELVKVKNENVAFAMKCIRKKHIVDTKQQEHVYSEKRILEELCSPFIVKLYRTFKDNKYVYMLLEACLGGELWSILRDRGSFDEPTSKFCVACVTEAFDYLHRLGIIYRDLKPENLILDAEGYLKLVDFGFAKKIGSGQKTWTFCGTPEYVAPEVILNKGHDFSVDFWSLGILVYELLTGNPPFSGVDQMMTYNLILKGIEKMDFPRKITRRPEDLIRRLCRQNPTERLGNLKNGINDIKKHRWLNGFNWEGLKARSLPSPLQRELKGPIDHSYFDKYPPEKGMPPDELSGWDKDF
As to conditions: at 0.1 µM.

For assay [7], the target named is T4, cGMP-dependent protein kinase 2 (Homo sapiens). The settings on record: at 1 µM.
Assay [8] addresses T5, cAMP-dependent protein kinase catalytic subunit PRKX (Homo sapiens) (UniProt P51817).
T5 sequence (whole entry): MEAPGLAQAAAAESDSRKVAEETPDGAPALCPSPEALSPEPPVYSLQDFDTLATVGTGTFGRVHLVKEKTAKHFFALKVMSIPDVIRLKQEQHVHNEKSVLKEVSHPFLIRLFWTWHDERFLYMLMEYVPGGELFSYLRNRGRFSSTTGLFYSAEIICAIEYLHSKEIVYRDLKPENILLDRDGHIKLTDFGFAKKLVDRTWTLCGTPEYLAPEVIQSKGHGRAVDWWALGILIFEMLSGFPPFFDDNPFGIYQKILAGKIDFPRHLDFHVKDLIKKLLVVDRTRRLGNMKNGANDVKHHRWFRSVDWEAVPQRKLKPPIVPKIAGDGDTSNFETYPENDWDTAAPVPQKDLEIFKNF
The settings on record: at 0.1 µM.

Assay [9] deals with T5, cAMP-dependent protein kinase catalytic subunit PRKX (Homo sapiens). The settings on record: at 1 µM.
For assay [10], the target named is Rho-associated protein kinase 1 (Homo sapiens) (UniProt Q13464). As to conditions: at 0.1 µM.
Assay [11] shares this target. The settings on record: at 1 µM.
For assay [12], the target named is Rho-associated protein kinase 2 (Homo sapiens) (UniProt O75116). The settings on record: at 0.1 µM.
The target is the same in assay [13]. As to conditions: at 1 µM.
For assay [14], the target named is Ribosomal protein S6 kinase alpha-1 (Homo sapiens) (UniProt Q15418). The settings on record: at 0.1 µM.
For assay [15] the target is unchanged. As to conditions: at 1 µM.
Assay [16] has as its target Ribosomal protein S6 kinase alpha-3 (Homo sapiens) (UniProt P51812). As to conditions: at 0.1 µM.
The target is the same in assay [17]. As to conditions: at 1 µM.
For assay [18], the target named is Ribosomal protein S6 kinase alpha-2 (Homo sapiens) (UniProt Q15349). As to conditions: at 0.1 µM.
Assay [19] has the same target. The settings on record: at 1 µM.
Assay [20] addresses Ribosomal protein S6 kinase alpha-6 (Homo sapiens) (UniProt Q9UK32). The settings on record: at 0.1 µM.

Sequence of Rho-associated protein kinase 1 (Homo sapiens) (Q13464 2-1354 limits assumed): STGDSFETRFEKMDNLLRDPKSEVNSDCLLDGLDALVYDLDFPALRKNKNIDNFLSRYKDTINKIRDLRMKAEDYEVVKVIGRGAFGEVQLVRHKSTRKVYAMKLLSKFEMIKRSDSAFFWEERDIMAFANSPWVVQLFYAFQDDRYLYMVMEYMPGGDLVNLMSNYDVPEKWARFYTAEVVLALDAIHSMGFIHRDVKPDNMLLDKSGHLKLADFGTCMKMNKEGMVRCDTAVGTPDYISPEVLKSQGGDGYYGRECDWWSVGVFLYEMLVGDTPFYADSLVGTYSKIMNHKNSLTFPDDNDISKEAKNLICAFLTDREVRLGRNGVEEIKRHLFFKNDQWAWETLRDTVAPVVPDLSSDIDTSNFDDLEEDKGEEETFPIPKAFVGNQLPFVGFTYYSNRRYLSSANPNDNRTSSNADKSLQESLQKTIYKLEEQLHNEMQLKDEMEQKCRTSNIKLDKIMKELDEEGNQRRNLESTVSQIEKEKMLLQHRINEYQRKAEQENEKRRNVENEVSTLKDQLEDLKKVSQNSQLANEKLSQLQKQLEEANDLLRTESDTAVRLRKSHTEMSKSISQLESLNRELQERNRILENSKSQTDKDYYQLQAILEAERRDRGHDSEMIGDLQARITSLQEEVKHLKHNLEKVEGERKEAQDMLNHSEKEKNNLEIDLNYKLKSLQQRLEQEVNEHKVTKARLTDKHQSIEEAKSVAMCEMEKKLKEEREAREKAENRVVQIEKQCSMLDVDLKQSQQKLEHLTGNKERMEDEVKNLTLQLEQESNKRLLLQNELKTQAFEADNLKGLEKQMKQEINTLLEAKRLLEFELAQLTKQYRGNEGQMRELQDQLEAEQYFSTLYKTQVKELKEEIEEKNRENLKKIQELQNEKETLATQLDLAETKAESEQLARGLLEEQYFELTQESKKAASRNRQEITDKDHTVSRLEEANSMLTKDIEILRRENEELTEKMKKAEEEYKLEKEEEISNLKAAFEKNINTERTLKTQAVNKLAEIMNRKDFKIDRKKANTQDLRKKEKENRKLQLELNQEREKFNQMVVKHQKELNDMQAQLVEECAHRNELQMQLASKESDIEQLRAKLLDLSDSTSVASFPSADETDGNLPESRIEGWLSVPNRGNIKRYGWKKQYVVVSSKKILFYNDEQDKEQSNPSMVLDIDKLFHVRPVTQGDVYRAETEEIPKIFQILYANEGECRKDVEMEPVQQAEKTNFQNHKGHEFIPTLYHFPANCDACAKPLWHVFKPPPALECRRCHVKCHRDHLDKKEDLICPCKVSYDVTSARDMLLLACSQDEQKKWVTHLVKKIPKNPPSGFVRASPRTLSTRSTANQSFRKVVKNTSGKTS
Sequence of Ribosomal protein S6 kinase alpha-2 (Homo sapiens) (Q15349 whole entry): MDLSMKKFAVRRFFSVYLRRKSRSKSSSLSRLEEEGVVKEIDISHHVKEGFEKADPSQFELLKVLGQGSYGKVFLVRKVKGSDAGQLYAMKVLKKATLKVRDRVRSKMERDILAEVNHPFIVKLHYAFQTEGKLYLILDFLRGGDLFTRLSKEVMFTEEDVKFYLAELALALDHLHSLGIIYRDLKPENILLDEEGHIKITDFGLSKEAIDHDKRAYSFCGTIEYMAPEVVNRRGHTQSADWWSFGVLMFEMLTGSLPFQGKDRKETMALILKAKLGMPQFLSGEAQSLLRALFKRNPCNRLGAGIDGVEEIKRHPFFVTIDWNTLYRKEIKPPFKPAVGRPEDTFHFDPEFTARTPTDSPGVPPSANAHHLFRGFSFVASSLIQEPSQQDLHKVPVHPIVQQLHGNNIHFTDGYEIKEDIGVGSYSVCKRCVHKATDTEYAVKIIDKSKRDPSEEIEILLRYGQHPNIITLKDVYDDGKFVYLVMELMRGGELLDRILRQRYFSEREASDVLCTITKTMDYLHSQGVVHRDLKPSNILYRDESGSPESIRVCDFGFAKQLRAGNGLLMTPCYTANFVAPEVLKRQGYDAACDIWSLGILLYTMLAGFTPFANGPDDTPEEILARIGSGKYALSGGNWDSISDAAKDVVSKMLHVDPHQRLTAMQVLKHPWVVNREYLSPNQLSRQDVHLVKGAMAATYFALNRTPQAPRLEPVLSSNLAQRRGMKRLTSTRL
Sequence of Ribosomal protein S6 kinase alpha-1 (Homo sapiens) (Q15418 whole entry): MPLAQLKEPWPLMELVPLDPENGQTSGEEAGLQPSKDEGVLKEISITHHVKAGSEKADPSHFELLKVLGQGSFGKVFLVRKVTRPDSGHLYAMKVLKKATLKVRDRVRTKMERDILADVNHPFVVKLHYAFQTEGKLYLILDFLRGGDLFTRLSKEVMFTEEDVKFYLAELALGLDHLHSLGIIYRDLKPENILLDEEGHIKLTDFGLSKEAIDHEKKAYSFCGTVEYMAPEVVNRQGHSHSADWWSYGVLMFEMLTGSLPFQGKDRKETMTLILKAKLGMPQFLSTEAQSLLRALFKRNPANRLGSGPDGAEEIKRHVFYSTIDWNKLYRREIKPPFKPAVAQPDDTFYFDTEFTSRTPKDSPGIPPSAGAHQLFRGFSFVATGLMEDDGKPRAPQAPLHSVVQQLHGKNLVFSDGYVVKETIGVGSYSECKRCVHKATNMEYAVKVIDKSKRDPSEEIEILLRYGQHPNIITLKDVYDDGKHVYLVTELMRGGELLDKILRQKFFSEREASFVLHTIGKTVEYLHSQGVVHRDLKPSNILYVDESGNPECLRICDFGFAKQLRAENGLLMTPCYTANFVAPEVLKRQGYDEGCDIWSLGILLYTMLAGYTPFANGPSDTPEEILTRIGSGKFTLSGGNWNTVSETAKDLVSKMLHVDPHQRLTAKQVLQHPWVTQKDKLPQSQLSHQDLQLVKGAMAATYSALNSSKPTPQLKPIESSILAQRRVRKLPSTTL
Sequence of Ribosomal protein S6 kinase alpha-6 (Homo sapiens) (Q9UK32 whole entry): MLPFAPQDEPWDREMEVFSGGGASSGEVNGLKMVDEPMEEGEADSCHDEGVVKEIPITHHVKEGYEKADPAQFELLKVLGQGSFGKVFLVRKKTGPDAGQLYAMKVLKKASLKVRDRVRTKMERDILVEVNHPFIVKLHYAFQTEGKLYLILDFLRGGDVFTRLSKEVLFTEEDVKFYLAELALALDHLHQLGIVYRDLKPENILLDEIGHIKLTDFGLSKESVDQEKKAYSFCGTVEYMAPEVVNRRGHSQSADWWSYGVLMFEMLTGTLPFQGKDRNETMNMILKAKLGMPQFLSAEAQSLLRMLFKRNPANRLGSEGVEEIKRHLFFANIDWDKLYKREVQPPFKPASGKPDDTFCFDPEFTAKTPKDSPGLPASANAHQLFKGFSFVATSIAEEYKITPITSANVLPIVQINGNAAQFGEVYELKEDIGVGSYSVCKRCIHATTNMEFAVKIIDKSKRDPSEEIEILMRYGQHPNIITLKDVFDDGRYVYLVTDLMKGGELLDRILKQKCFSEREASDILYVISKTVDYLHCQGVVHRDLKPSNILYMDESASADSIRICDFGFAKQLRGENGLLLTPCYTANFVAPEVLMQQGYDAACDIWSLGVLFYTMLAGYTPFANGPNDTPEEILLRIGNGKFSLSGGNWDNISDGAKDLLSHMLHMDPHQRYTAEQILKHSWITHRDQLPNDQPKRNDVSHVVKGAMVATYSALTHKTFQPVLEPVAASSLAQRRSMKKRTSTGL
Sequence of Rho-associated protein kinase 2 (Homo sapiens) (O75116 whole entry, looked up): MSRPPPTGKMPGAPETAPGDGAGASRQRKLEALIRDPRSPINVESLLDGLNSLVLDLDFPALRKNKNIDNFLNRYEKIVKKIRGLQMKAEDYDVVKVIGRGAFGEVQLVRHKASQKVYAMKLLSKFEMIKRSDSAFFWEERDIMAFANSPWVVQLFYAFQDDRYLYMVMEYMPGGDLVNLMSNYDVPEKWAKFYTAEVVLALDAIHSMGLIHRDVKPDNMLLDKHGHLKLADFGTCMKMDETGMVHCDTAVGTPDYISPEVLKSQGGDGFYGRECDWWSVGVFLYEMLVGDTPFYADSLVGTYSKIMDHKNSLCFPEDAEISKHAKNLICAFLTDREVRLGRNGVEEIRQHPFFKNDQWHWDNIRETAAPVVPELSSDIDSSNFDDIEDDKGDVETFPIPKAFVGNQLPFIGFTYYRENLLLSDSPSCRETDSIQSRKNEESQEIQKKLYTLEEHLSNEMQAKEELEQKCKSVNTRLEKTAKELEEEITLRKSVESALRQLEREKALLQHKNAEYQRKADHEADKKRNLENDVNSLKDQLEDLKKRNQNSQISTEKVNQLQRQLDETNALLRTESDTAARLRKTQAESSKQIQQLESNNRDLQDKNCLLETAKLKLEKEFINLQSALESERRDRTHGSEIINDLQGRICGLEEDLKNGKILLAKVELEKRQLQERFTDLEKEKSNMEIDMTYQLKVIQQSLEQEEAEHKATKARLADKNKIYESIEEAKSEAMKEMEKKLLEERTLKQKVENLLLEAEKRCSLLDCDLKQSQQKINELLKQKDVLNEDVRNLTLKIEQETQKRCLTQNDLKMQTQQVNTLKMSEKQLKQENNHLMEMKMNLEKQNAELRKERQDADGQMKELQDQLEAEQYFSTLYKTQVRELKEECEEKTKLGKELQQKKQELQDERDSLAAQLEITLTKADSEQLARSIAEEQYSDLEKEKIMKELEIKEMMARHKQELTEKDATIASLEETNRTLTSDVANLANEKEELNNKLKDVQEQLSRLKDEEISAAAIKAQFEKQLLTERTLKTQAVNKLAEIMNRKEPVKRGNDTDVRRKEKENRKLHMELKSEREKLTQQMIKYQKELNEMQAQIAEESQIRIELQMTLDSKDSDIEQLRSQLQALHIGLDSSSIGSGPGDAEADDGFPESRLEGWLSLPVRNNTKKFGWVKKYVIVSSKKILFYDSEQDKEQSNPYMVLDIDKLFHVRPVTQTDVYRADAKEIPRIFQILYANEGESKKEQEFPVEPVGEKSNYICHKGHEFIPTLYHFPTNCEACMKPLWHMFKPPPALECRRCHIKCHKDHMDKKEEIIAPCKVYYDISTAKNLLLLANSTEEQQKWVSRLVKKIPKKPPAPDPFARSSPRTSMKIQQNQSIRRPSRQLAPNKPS

What is called inhibition is the relative decrease from the control value, in per cent. Lower therefore signals little suppression. With `Nc1nc(-c2ccccn2)c(-c2ccc3ncccc3n2)s1`, the inhibition in [1] is 3.27%; in assay [2], 3.61%; in assay [3], 3.13%; in assay [4], 0.89%; in assay [5] it was 3.86%; in assay [6], 1.67%. For the same compound, the inhibition in [7] is 6%; in assay [8], 1.03%; in assay [9], 1.92%; in assay [10], 0.46%; in assay [11], 2.15%; in [12], 2.83%. In addition, the inhibition in [13] amounted to 6.38%; in assay [14], 1.17%; in [15] it was 3.4%; in assay [16] it was 0.06%; in assay [17], 1.07%; in assay [18], 1.71%. In addition, the values for the inhibition in assay [19] and in [20] were 1.96% and 0.91%, respectively.
For `COc1ccc(-c2coc3ncnc(N)c23)cc1`, the inhibition in [1] turned out to be 6.47%; in [2], 4.56%; in assay [3], 7.56%; in [4], 2.84%; in [5] it was 3.68%; in [6], 2.51%. The inhibition in assay [7] came out at 3.93%; in assay [8], 1.76%; in [9], 1.11%; in assay [10], 3.01%; in assay [11] it was 3.53%; in assay [12] it was 3.52%. Also, the inhibition is 1.94% in assay [13]; 1.72% in assay [14]; 0.94% in [15]; 1.05% in assay [16]; 1.66% in [17]; 2.4% in assay [18]. Further, the inhibition in assay [19] was determined as 2.21%; in [20], 1.93%.
With `COc1ccc(-c2ccncc2)cc1C(N)=O`, the inhibition was 5.71% in assay [1]; 5.67% in [2]; 11.1% in assay [3]; 4.34% in assay [4]; 13.7% in assay [5]; 2.97% in assay [6]. Further, the inhibition came out at 17% in assay [7]; 2.9% in [8]; 3.27% in [9]; 2.65% in assay [10]; 4.76% in assay [11]; 3.14% in assay [12]. Moreover, the inhibition in assay [13] worked out at 6.03%; in assay [14], 2.42%; in assay [15], 4.51%; in [16], 1.67%; in assay [17] it was 4.1%; in assay [18] it was 3.52%. Further, the results for the inhibition in assay [19] and in assay [20] were 5.01% and 2.25%, respectively.
